PubChem BioAssay (NCATS)
Inconclusive results are not listed. Where a call stands in place of a potency, no number is given. Active and inactive are the calls of the source. Calls come from the whole dose curve; as a rule, active = well fitted curve in the direction sought with a large enough effect; inconclusive = small, poorly fitted or top-dose-only effect, or another doubt; inactive = no such curve, though single readings can be large; an effect the other way counts as inactive or inconclusive.

Columns and labels:
[1] = Primary qHTS for inhibitors of nuclear receptor binding SET domain protein 2 (NSD2) in an isogenic RCH-ACV NSD2 p.E1099K mutant (9B) (AID 1645876)
[2] = Primary qHTS for inhibitors of nuclear receptor binding SET domain protein 2 (NSD2) in an RCH-ACV wild type WT cells (2C) (AID 1645877)
Note: nearly all actives have a fitted effect of over 70% in size.

Structure (SMILES)	Potency [1]	Potency [2]
COC(=O)CC[C@@H](C)[C@H]1CC[C@H]2[C@@H]3CC(=O)[C@H]4C[C@H](OC(C)=O)CC[C@]4(C)[C@H]3CC[C@]12C	inactive	inactive
COC(=O)C1C(c2ccc(O)cc2)C(C(=O)OC)C1c1ccc(O)cc1 (stereo unspecified)	inactive	inactive
COC(=O)C1=CO[C@@H](O[C@@H]2O[C@H](CO)[C@@H](O)[C@H](O)[C@H]2O)[C@@H]2[C@@H](C(=O)OC)[C@@H](O)C(O)[C@H]12 (stereo partly specified)	inactive	inactive
CC(C)CC(=O)O[C@@H]1OC=C(CO[C@@H]2O[C@H](CO[C@@H]3O[C@H](CO)[C@@H](O)[C@H](O)[C@H]3O)[C@@H](O)[C@H](O)[C@H]2O)[C@H]2C[C@H](O)[C@@H](CO)[C@@H]12	inactive	inactive
COC(=O)c1ccc(O[C@@H]2O[C@H](CO)[C@@H](O)[C@H](O)[C@H]2O)c(OC)c1	inactive	inactive
O=C(/C=C/c1ccc(O)cc1)OC[C@H]1O[C@@H](OC(=O)/C=C/c2ccccc2)[C@H](O)[C@@H](O)[C@@H]1O	inactive	inactive
COc1cc(COC2OC(CO)C(O)C(O)C2O)cc(OC)c1O (stereo unspecified)	inactive	inactive
OC[C@H]1O[C@@H](Oc2cc(O)cc(-c3cc4ccc(O)cc4o3)c2)[C@H](O)[C@@H](O)[C@@H]1O		inactive
O=C(O[C@@H]1O[C@H](CO)[C@@H](O)[C@H](O)[C@H]1O)c1c(O)cc(O)cc1/C=C/c1ccccc1		inactive
